Screens from PubChem BioAssay.
Shown are actives, neighbours in structure and some others; about 3.9% of the full set was active somewhere.
D1 agonist: Allosteric Agonists of the Human D1 Dopamine Receptor: qHTS | HEK293 T-REx D1 cells, calcium flux, agonist mode | activation, % at 2 µM | AID 504660, 2011 | D(1A) dopamine receptor (Homo sapiens), P21728 | hit rate 1% among 360,000; in the data active means activation above about 30%; further: 0% is about no effect
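Tetracycline-induced HEK293 TREx D1 cells, force-coupled to calcium signalling, were dye-loaded with a no-wash calcium kit. Compound was pin-added after a 10 s baseline. Fluorescence was read kinetically at 1 cycle/s for 180 s, with calcium rises flagged as agonism.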
USP2a inh: qHTS Assay for Inhibitors of Ubiquitin-specific Protease USP2a Using CHOP2 as the Reporter | Ubiquitin carboxyl-terminal hydrolase 2 (Homo sapiens), O75604 | USP2 core, Ub-CHOP2 coupled fluorogenic reporter, 485/531 | Potency, µM (series often up to 38.3 µM), without a hit: at the top dose activity change, negative = inhibition, usual class: inhibitors | hit rate 0.01% among 330,000 | AID 463254, 2010;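 further: potency means the concentration at half of the fitted maximal effect; plate controls were DMSO wells for no effect and full inhibition by NEM control for full effect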
Target sequence (O75604 whole entry, looked up): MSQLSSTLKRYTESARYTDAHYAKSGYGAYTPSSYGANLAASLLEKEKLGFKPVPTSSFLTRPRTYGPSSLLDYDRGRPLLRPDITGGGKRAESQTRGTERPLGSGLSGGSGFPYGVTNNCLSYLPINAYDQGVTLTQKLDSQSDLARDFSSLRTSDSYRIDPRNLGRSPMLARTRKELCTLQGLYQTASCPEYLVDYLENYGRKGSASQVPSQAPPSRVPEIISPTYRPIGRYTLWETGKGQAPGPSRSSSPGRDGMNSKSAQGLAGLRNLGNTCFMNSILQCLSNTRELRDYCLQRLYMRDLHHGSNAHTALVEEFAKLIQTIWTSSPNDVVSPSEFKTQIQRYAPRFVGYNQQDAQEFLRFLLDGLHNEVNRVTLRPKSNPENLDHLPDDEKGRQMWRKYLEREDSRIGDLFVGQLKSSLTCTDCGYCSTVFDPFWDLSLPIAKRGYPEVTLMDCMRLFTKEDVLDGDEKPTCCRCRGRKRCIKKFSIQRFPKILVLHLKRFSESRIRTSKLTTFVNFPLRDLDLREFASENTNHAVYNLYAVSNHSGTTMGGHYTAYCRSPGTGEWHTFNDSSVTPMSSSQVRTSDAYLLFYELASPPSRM
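Cell-free coupled assay: 10nM USP2 core preincubated 30min RT with compound in Tris-HCl pH 8.0/CaCl2/CHAPS buffer, then 25nM Ub-CHOP2 and 25nM reporter substrate; fluorescence (Ex 485/Em 531) read after 60min RT, normalized to NEM inhibition, concentration-response curves fitted.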
D1 antagonist: Antagonist of Human D 1 Dopamine Receptor: qHTS; HEK293 TREx D1 cells, calcium flux, dopamine EC80; stronger effect = lower value; activity change, negative = inhibition, % at 10 µM; hit rate 3.2% among 360,000; AID 504652, 2011; in the data active means activity change below about -30%; further: on the % scale 0 is the no-effect control and ±100 the full control effect
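Inducible Hek293 Trex D1 cells (tetracycline, overnight, 30 C). Calcium dye 30–90 min RT. Antagonist mode: EC80 dopamine added after 180 s compound read.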
Eya2 phos inh: qHTS Assay for Inhibitors of the Phosphatase Activity of Eya2 | Potency, µM (top dose mostly 76.9 µM), for inactives: at the top dose activity, negative = inhibition, actives largely listed as inhibitors | recombinant Eya2, OMFP fluorescence dephosphorylation (OMFP is methylfluorescein phosphate) | hit rate 0.006% among 330,000 | Protein phosphatase EYA2 (Homo sapiens), O00167; further: potency means the concentration at half of the fitted maximal effect; on the % scale 0 is the no-effect control and ±100 the full control effect
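Eya2 protein (added as 0.2 uM solution) was preincubated with compound for 10 min at ambient temperature in 50 mM HEPES pH 7.5, 50 mM NaCl, 5 uM MgCl2, 0.05% BSA, 1 mM DTT. OMFP (added at 50 uM) then reacted 10 min; fluorescence read at 485/525 nm.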
GALK inhibitor: qHTS Assay for Inhibitors of Human Galactokinase (GALK). Purified GALK, Kinase-Glo residual ATP luminescence. Potency, µM (top dose mostly 57.5 µM), inactives show top-dose activity change, negative = inhibition, usual class: inhibitors. AID 1868, 2009. P51570. hit rate 0.007% among 270,000; further: potency means the concentration at half of the fitted maximal effect; on the % scale 0 is the no-effect control and ±100 the full control effect
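Quantitative HTS: GALK 5 nM, ATP 35 uM, galactose 100 uM, 1 h room temperature, then luciferase-based ATP detection.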
D1 potentiator: Potentiators of Human D1 Dopamine Receptor: qHTS; HEK293 TREx D1 cells, calcium flux, dopamine EC20 potentiation; potentiation, % at 10 µM; hit rate 0.036% among 360,000; AID 504651, 2011; in the data active means potentiation above about 30%; further: 0% is about no effect
* = called active by the depositor; ? = inconclusive; · = no result given. Unless noted, the call rests on the fitted dose curve; in most records, active means well fitted inhibition curve with a large enough effect; inconclusive means small, poorly fitted or top-dose-only effect, or effect the other way; inactive means flat fitted curve, though single readings scatter.

SMILES	D1 agonist	USP2a inh	D1 antagonist	Eya2 phos inh	GALK inhibitor	D1 potentiator
O=C1NC(=O)C(=Cc2coc3ccccc3c2=O)C(=O)N1	2	1%	-4	13%	-2%	-2
NCCc1ccc(OCc2ccccc2)c(OCc2ccccc2)c1	34*	-1%	11	-5%	·	-2
CC(=O)[C@H]1CC[C@H]2[C@@H]3CC[C@H]4C[C@](C)(O)CC[C@]4(C)[C@H]3CC[C@]12C	·	·	·	-7%	·	·
Cc1cccc(-n2c(O)c(/C=C/C=Nc3ccccc3)c(=O)[nH]c2=O)c1	34*	?	-1	20%	1%	2
COc1ccc(CC2c3cc(OC)c(OC)cc3CCN2C)cc1OC (configuration not stated)	2	1%	-15	8%	10%	-6
CCN(CC)c1ccc(CNCCc2ccc(F)cc2)cc1	64*	0%	4	1%	0%	1
Cc1ccc2scc(N3CCN(C)CC3)c(=O)c2c1	4	·	19	·	·	2
COc1cccc(C2SCC(=O)Nc3c2c(C)nn3-c2ccc(C)c(Cl)c2)c1OC (configuration not stated)	0	·	-6	·	·	-3
COc1ccc(CN2C(=O)NC(=O)/C(=C/c3cc(OC)c(OC)c(OC)c3)C2=O)cc1	5	3%	-13	2%	3%	2
Nc1c(C(=O)NCCN2CCOCC2)c2nc3ccccc3nc2n1Cc1ccco1	4	2%	-42*	-9%	5%	-3
O=C(COc1cccc(Cl)c1)N1CCN(CCc2ccncc2)CC1	-1	·	-7	·	·	0
COc1ccc(CCN)cc1OC	18	-2%	6	9%	4%	5
COc1ccc(CN2CCCC(C(=O)c3cccc(Cl)c3)C2)cc1 (configuration not stated)	4	4%	-9	-1%	-2%	-7
Cc1nnc(NC(=O)c2cccn(Cc3cccc(Cl)c3)c2=O)s1	1	·	26	·	·	2
CC(C)Sc1nnc([C@@H](N)Cc2ccccc2)o1	75*	-2%	-11	18%	2%	-2
CN1C(=O)C(=Cc2ccc(N3CCCCCC3)o2)C(=O)N(C)C1=S	27	3%	4	-2%	7%	1
O=[N+]([O-])c1ccc(N2CCCCCC2)c2nonc12	526*	?	6	?	-7%	6
CC(C)NC(C)C(=O)c1ccc2ccccc2c1 (configuration not stated)	1	3%	-34*	0%	2%	-4
C=C1C2C[C@H](O)C(C)(C)[C@@]2(O)[C@H](O)C[C@]23C[C@@](C)(O)[C@H](CC[C@H]12)[C@H]3OC(C)=O (some centres not stated)	0	3%	-34*	-1%	·	-3
COc1cc(C(=O)OCc2cc(=O)c(O)co2)ccc1OC(F)F	5	0%	19	?	-1%	-4
COc1ccccc1-n1c(/C=C/c2ccc(O)cc2)nc2ccccc2c1=O	2	-6%	-30*	19%	·	0
COC(=O)C1=C(c2ccc(Cl)c(C(F)(F)F)c2)C[C@@H]2CC[C@H]1N2C(=O)N1CCCC1	0	4%	-42*	-4%	·	-1
Cc1cc2c(C(F)(F)F)cc(=O)oc2c2c1NCCC2	113*	6%	-9	-3%	6%	4
CNC(=O)c1cccn(Cc2cc(C(F)(F)F)cc(C(F)(F)F)c2)c1=O	30*	-1%	1	7%	-2%	-1
C=CCn1c(O)c(C=Nc2ccc(N(CC)CC)cc2)c(=O)[nH]c1=O	31*	-1%	-5	-12%	-6%	-4
SMILES	D1 agonist	USP2a inh	D1 antagonist	Eya2 phos inh	GALK inhibitor	D1 potentiator
COc1ccc(C[C@@H]2c3cc(O)c(OC)cc3CCN2C)cc1O	0	2%	-88*	2%	·	-11
COc1ccc(-c2nc(CN3C(=O)CN=C(c4ccccc4)c4ccccc43)c(C)o2)cc1	13	·	-23	·	·	-4
Clc1ccc2c(c1)C(c1ccccc1Cl)=NCc1nnc(N3CCN(CCOc4ccccc4)CC3)n1-2	39*	-2%	-22	-2%	·	-10
COC(=O)C1=C(c2ccc(F)cc2F)C[C@@H]2CC[C@H]1N2C(=O)N1CCCC1	-1	0%	2	-20%	·	-8
COc1ccc(CN2C(=O)NC(=O)/C(=C/c3ccc(OC)c(OC)c3OC)C2=O)cc1	7	0%	-35*	7%	5%	-2
COc1ccc2c3c1OC1[C@H](O)CCC4[C@@H](C2)N(C)CC[C@]314 (some centres not stated)	·	-1%	·	-21%	·	·
COc1ccc(-n2c(/C=C\c3ccccc3F)nc3ccccc3c2=O)c(OC)c1	0	·	8	·	·	5
Cn1c(O)c(/C=C/C=Nc2ccccc2)c(=O)n(C)c1=S	64*	16%	2	17%	0%	5
C(CCc1nn[nH]n1)CCc1nn[nH]n1	5	0%	-37*	8%	3%	-2
O=c1cc(C(F)(F)F)c2cc3c4c(c2o1)CCCN4CCC3	330*	?	-65*	?	2%	-8
Cc1cccc(N2C(=O)/C(=C/c3ccc(N4CCN(C)CC4)o3)C(=O)NC2=S)c1C	68*	?	6	11%	·	2
CCOc1ccccc1NC(=O)c1cccn(Cc2ccccc2C)c1=O	7	·	29	·	·	2
COc1ccccc1-c1nn2c(=O)cc(CN3CCN(C(=O)COc4ccccc4Cl)CC3)nc2s1	1	·	-1	·	·	0
Clc1ccc2c(c1)C(c1ccccc1Cl)=NCc1nnc(N3CCN(CCSc4ccccc4)CC3)n1-2	7	4%	-1	8%	3%	2
CC/C(=C\C=C\[C@@H]1C=C[C@@H]2CCC[C@H]2[C@@H]1C(=O)c1ccc[nH]1)[C@@H]1O[C@@H]([C@@H](C)C(=O)O)CC[C@@H]1C	29	-7%	-60*	-19%	-4%	-7
O=C(Cn1nc(-c2ccc(Cl)cc2)ccc1=O)N1CCC2(CC1)OCCO2	-2	-1%	-35*	-2%	-1%	-7
Cc1ccccc1N1C(=O)NC(=O)/C(=C/c2ccc(N3CCOCC3)o2)C1=O	14	?	-1	-28%	-3%	-1
N#Cc1cc2c(nc1SCC(=O)Nc1ccc(OC(F)(F)F)cc1)C1CCN2CC1	21	·	-20	·	·	0
CP(=O)(O)C1=CCNCC1	·	·	·	4%	·	·
COc1ccccc1-n1c(/C=C/c2ccccc2)nc2ccccc2c1=O	-1	·	14	·	·	3
